Results from PMC5540273 (PLoS ONE, 2017).

Assays:
Settings in all cases: concentration: 1 μM, replicates: in singlicate; n = 1
[1] = system: T1, MRCKB
T1 construct: gene CDC42BPB

[2] = system: MST1R
[3] = system: T2, MST1
T2 construct: gene STK4

[4] = system: T3, MST2
T3 construct: gene STK3

[5] = system: T4, MST3
T4 construct: gene STK24

[6] = system: MST4
[7] = system: MTOR
[8] = system: MUSK
[9] = system: MYLK2
[10] = system: MYLK4
[11] = system: MYLK
[12] = system: MYO3A
[13] = system: MYO3B
[14] = system: T5, NDR1
T5 construct: gene STK38

[15] = system: NDR2
[16] = system: NEK10
[17] = system: NEK11
[18] = system: NEK1
[19] = system: NEK2
[20] = system: NEK3
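Further: KINOMEscan kinase panel screen.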

Row | Compound | %Inh [1] [%] | %Inh [2] [%] | %Inh [3] [%] | %Inh [4] [%] | %Inh [5] [%] | %Inh [6] [%] | %Inh [7] [%] | %Inh [8] [%] | %Inh [9] [%] | %Inh [10] [%] | %Inh [11] [%] | %Inh [12] [%] | %Inh [13] [%] | %Inh [14] [%] | %Inh [15] [%] | %Inh [16] [%] | %Inh [17] [%] | %Inh [18] [%] | %Inh [19] [%] | %Inh [20] [%]
1 | Nc1ncnc2c1ncn2-c1cccc(F)c1 [SKF-97560] | 0 | 0 | 0 | 50 | 0 | 37 | 14 | 0 | 0 | 11 | 38 | 0 | 0 | 15 | 17 | 53 | 38 | 0 | 0 | 25
2 | CC(C)(C)c1ccc(C(=O)Nc2cn3cc(-c4ccccc4)ccc3n2)cc1 | 0 | 26 | 0 | 43 | 0 | 0 | 45 | 0 | 34 | 0 | 23 | 0 | 0 | 35 | 0 | 0 | 0 | 0 | 0 | 36
3 | CCC(=O)c1c(-c2ccccc2)c2cc(Cl)ccc2c(=O)n1Cc1cc(S(C)(=O)=O)n(CC(F)F)n1 | 0 | 31 | 0 | 0 | 0 | 0 | 7 | 0 | 47 | 1 | 0 | 0 | 0 | 3 | 0 | 5 | 0 | 0 | 0 | 22
4 | O=C(Nc1n[nH]c2cc(-c3ccccc3F)ccc12)C1CC1 [SB-733371] | 0 | 0 | 1 | 0 | 0 | 0 | 0 | 1 | 90 | 4 | 0 | 22 | 0 | 37 | 2 | 0 | 12 | 0 | 0 | 16
5 | COc1ccc(-c2cc3c(C)nc(N)nc3n([C@H]3CC[C@H](OCCO)CC3)c2=O)cn1 | 0 | 0 | 6 | 0 | 23 | 0 | 96.3 | 0 | 2 | 7 | 0 | 0 | 25 | 11 | 0 | 22 | 0 | 0 | 0 | 19
6 | COc1cc2nccc(Nc3cccc(Oc4ccccc4)c3)c2cc1OC.Cl [GW284543] | 0 | 18 | 1 | 47 | 0 | 0 | 15 | 6 | 0 | 0 | 0 | 0 | 36 | 8 | 0 | 0 | 19 | 0 | 0 | 0
7 | CCS(=O)(=O)c1ccc(OC)c(Nc2ncc(-c3ccc(F)cc3)o2)c1.Cl [GW591947] | 0 | 33 | 0 | 2 | 0 | 0 | 5 | 2 | 2 | 0 | 0 | 6 | 0 | 10 | 0 | 9 | 0 | 0 | 0 | 0
8 | CN1C(=O)C(Nc2cc(Cl)c(O)c(Cl)c2)=C(c2ccc(Cl)cc2)C1=O [SB-404321] | 0 | 0 | 0 | 33 | 0 | 0 | 2 | 0 | 11 | 0 | 0 | 0 | 8 | 0 | 0 | 0 | 0 | 0 | 0 | 16
9 | CCC(=O)c1c(-c2ccccc2)c2cc(Cl)ccc2c(=O)n1Cc1cc(S(C)(=O)=O)n(CC(N)=O)n1 | 0 | 0 | 0 | 0 | 0 | 0 | 40 | 0 | 0 | 0 | 0 | 0 | 0 | 32 | 0 | 0 | 0 | 0 | 0 | 32
10 | COc1cc(Nc2nccc(N3CCC(NC(=O)C4COc5ccccc5O4)C3)n2)cc(OC)c1OC (stereo not drawn) [GSK1379761] | 0 | 8 | 6 | 0 | 0 | 0 | 34 | 0 | 6 | 0 | 13 | 46 | 0 | 27 | 40 | 0 | 64 | 39 | 11 | 42
11 | COc1ccc(-c2cc3c(C)nc(N)nc3n([C@H]3CC[C@H](O)CC3)c2=O)cn1 | 30 | 0 | 0 | 0 | 2 | 0 | 99 | 0 | 4 | 0 | 98.8 | 0 | 0 | 0 | 0 | 0 | 0 | 0 | 0 | 16
12 | COC(=O)c1c(-c2ccccc2)c2cc(Br)ccc2c(=O)n1Cc1ccc(NC(=O)CCC(=O)O)cc1 | 0 | 43 | 12 | 27 | 7 | 0 | 32 | 0 | 0 | 1 | 29 | 100 | 0 | 0 | 0 | 0 | 0 | 0 | 0 | 13
13 | CCC(=O)c1c(-c2ccccc2)c2cc(Cl)ccc2c(=O)n1Cc1cc(C(=O)NC2CC2)n(C)n1 | 0 | 37 | 12 | 0 | 0 | 0 | 12 | 2 | 0 | 0 | 0 | 4 | 0 | 0 | 0 | 0 | 0 | 10 | 0 | 13
14 | Cc1ccc(Oc2ccc(Nc3ncnc4cc[nH]c34)cc2C)cn1 | 0 | 35 | 0 | 15 | 3 | 0 | 0 | 0 | 18 | 19 | 38 | 9 | 28 | 8 | 0 | 0 | 0 | 0 | 2 | 20
15 | COc1cc(OC)cc(-c2cc3cnc(N)nc3nc2NC(=O)NC(C)(C)C)c1 | 0 | 0 | 0 | 1 | 0 | 0 | 58 | 0 | 13 | 11 | 7 | 0 | 0 | 0 | 0 | 0 | 0 | 0 | 3 | 33
16 | Cl.c1ccc(Cn2cnc3cc(Nc4ncnc5ccccc45)ccc32)cc1 [GW272142] | 0 | 40 | 0 | 0 | 0 | 0 | 28 | 29 | 0 | 6 | 1 | 10 | 0 | 9 | 4 | 15 | 0 | 0 | 0 | 0
17 | Cc1nc(N(C)[C@H]2CN(C(=O)CC#N)CC[C@H]2C)c2cc[nH]c2n1 | 0 | 3 | 0 | 37 | 8 | 0 | 25 | 0 | 0 | 0 | 10 | 0 | 9 | 0 | 13 | 0 | 0 | 0 | 0 | 3
18 | COc1cc2ncn(-c3cc(OCc4ccncc4)c(C(N)=O)s3)c2cc1OC [GSK336313] | 0 | 34 | 0 | 0 | 0 | 0 | 28 | 93.6 | 21 | 36 | 44 | 10 | 0 | 0 | 0 | 0 | 0 | 31 | 10 | 0
19 | Cc1cccc(-c2nc(Nc3ccc4c(cnn4C)c3)c3ccccc3n2)n1 [GW876731] | 34 | 0 | 0 | 0 | 0 | 9 | 0 | 2 | 0 | 33 | 0 | 0 | 0 | 17 | 68 | 0 | 46 | 0 | 14 | 0
20 | COc1cccc(C2=C(Nc3cccc(C(=O)O)c3)C(=O)NC2=O)c1 [SB-390770] | 18 | 2 | 28 | 25 | 0 | 0 | 29 | 15 | 38 | 0 | 0 | 0 | 8 | 0 | 0 | 40 | 36 | 0 | 0 | 0
21 | COc1ccc(Nc2nccc(N3CCC(NS(=O)(=O)c4ccc(NC(C)=O)cc4)C3)n2)cc1 (stereo not drawn) [GSK1379729] | 15 | 25 | 7 | 0 | 0 | 9 | 43 | 18 | 29 | 1 | 15 | 8 | 2 | 10 | 0 | 0 | 1 | 0 | 8 | 7
22 | O=C(NCCNc1ccnc(Nc2ccc(F)cc2)n1)Nc1ccc2c(c1)OCO2 [GSK1379882] | 0 | 6 | 0 | 22 | 11 | 0 | 11 | 0 | 15 | 9 | 23 | 32 | 0 | 10 | 20 | 0 | 7 | 0 | 7 | 16
23 | Cc1cc(Nc2nc(-c3cccc(C)n3)nc3ccccc23)ccn1 [GW872411] | 0 | 0 | 0 | 0 | 0 | 0 | 73 | 9 | 0 | 26 | 0 | 0 | 0 | 31 | 22 | 6 | 0 | 0 | 0 | 14
24 | O=C(Nc1n[nH]c2nc(-c3ccccc3)c(Br)cc12)C1CC1 [SB-708998] | 0 | 100 | 18 | 7 | 0 | 0 | 16 | 0 | 95.7 | 0 | 7 | 0 | 13 | 18 | 0 | 4 | 0 | 0 | 15 | 0
25 | CCn1c(-c2ccoc2)nc2cnccc21 [SB-733887] | 0 | 0 | 0 | 0 | 0 | 0 | 29 | 2 | 18 | 0 | 11 | 6 | 0 | 0 | 0 | 19 | 12 | 2 | 0 | 16
26 | Cc1c(Cn2c(C)nn3c(=O)cc(N4CCO[C@H](C)C4)nc23)cccc1C(F)(F)F [GSK2373690] | 0 | 41 | 2 | 7 | 0 | 0 | 57 | 28 | 2 | 99.8 | 12 | 0 | 0 | 6 | 0 | 6 | 0 | 0 | 24 | 2
27 | CCS(=O)c1ccc(-c2coc3ccc(-c4nnc(C)o4)cc23)cc1 (stereo not drawn) | 0 | 15 | 33 | 0 | 17 | 0 | 2 | 0 | 5 | 4 | 0 | 0 | 3 | 0 | 0 | 5 | 0 | 0 | 0 | 1
28 | CCCC(=O)Nc1n[nH]c2ncc(-c3cccc4ccccc34)cc12 [SB-642057] | 17 | 18 | 5 | 0 | 6 | 0 | 17 | 11 | 9 | 0 | 28 | 0 | 0 | 13 | 3 | 100 | 0 | 0 | 0 | 28
29 | COc1cc(Nc2nccc(N3CCC(NC(=O)C(C)c4ccc(Cl)cc4)C3)n2)cc(OC)c1OC (stereo not drawn) [GSK1379757] | 0 | 37 | 8 | 5 | 0 | 0 | 36 | 0 | 0 | 0 | 8 | 20 | 0 | 26 | 0 | 0 | 12 | 8 | 0 | 19
30 | Cc1ccc(-c2ccc3c(ccc4sc5c(c43)NC[C@@H](C)N=C5N(C)C)n2)cn1 | 3 | 13 | 0 | 0 | 1 | 0 | 31 | 0 | 0 | 100 | 0 | 0 | 0 | 0 | 0 | 0 | 0 | 0 | 0 | 20
